The panel holds about 83,000 compounds, 20% with a hit somewhere; the sample as a whole holds those more often.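 Results are percent growth after 48 hours of single-concentration exposure. 100 means growth as in untreated cells, lower positive values show inhibition; negative values down to -100 show cell death.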 Values without a mark were called inactive. Activity calls are given as the source filed them. Rule for the calls: active = growth percent below 10; inactive = the rest.
Key:
Assay in all cases: NCI-60 one-dose screen, 48 h (100 = growth as untreated, 0 = no growth, -100 = all killed)
Settings in all cases: 10 µM unless noted
NCI-H23 lung = tested on: NCI-H23 lung
NCI-H226 lung = tested on: NCI-H226 lung
NCI-H322M lung = tested on: NCI-H322M lung
HOP-62 NSCLC = tested on: HOP-62 NSCLC
NCI-H460 lung = tested on: NCI-H460 lung
HOP-92 NSCLC = tested on: HOP-92 NSCLC
NCI-H522 lung = tested on: NCI-H522 lung
A549/ATCC NSCLC = tested on: A549/ATCC NSCLC
786-0 renal = tested on: 786-0 renal
COLO 205 colon = tested on: COLO 205 colon

| SMILES | growth (NCI-H23 lung) | growth (NCI-H226 lung) | growth (NCI-H322M lung) | growth (HOP-62 NSCLC) | growth (NCI-H460 lung) | growth (HOP-92 NSCLC) | growth (NCI-H522 lung) | growth (A549/ATCC NSCLC) | growth (786-0 renal) | growth (COLO 205 colon) |
| --- | --- | --- | --- | --- | --- | --- | --- | --- | --- | --- |
| COc1cc(N=Nc2cc(Cc3ccc(N(C)C)cc3)c(N)cc2N(C)C)c2ncccc2c1 | 1.24% (active) | 19.4% | 11% | 20% | -60.2% (active) | -8.54% (active) | -5.05% (active) | -45.9% (active) | -88.9% (active) | -33.7% (active) |
| CCC(CO)Nc1nc2ccc(Cl)cc2c2ccccc12 (stereo not given) | 73.9% | 65.3% | 47.2% | 60.3% | 25.1% | 48.9% | 58.6% | 55.3% | 41.6% | 86.4% |
| CCCCn1c(=O)c2c(nc3n2CCCN3CCc2ccc(OCC(=O)NCCN(CC)CC)cc2)n(CCCC)c1=O | 68.7% | 72.9% | 94.4% | 56.1% | 56.9% | 27.8% | 44.1% | 64.2% | 11.3% | 25.7% |
| CCN(CC)c1nc(SCC(=O)Nc2nc3ccc(C)cc3s2)nc(-c2ccccc2)c1C#N | 103% | 86.2% | 88.8% | 91.9% | 99.4% | 55.4% | 82.5% | 79.4% | 93.8% | 102% |
| Cn1cc2c(c1)-c1nc(Nc3ccccc3)ncc1CC2 | 38.3% | 51.7% | 52.9% | 69.2% | 42.5% | 70.6% | 84.9% | 72% | 87.2% | 76.7% |
| C=C1C(=O)O[C@H]2[C@H]1CC/C(CNC(=O)/C=C/c1ccc(Cl)cc1Cl)=C\CC[C@@]1(C)O[C@@H]21 | -61.2% (active) | 64.2% | 73.9% | 17.2% | 2.98% (active) | -50.8% (active) | -84.2% (active) | 20.9% | -77.1% (active) | -65.5% (active) |
| CCN(CC)S(=O)(=O)c1cccc(-c2ccc3c(NC(=O)C4CC4)n[nH]c3c2)c1 | 28.5% [6.25 µM] | 26.5% [6.25 µM] | 55.6% [6.25 µM] | 18.5% [6.25 µM] | 12.3% [6.25 µM] | 41.3% [6.25 µM] | -17% [6.25 µM] (active) | 21.2% [6.25 µM] | 18.1% [6.25 µM] | 3.94% [6.25 µM] (active) |
| O=c1cc(C2NNC(=S)N2)c2ccc3ccccc3c2o1 (stereo not given) | 91.6% | 101% | 101% | 95.1% | 98.6% | 103% | 87.1% | 108% | 100% | 104% |
| CC(C)(C)c1ccc(/C=C/C(=O)Nc2ccc(O)cc2)cc1 | 80.9% | 65% | 78% | 52.2% | 46.9% | 106% | 26.4% | 64.6% | 69.1% | 73.6% |
| Cn1cc(-c2csc(-c3ccccc3)n2)c2cccnc21 | -54.3% [100 µM] (active) | -11.7% [100 µM] (active) | -23.6% [100 µM] (active) | -74.3% [100 µM] (active) | -56.2% [100 µM] (active) | -53% [100 µM] (active) | -24.3% [100 µM] (active) | -12.8% [100 µM] (active) | -77.4% [100 µM] (active) | -67.2% [100 µM] (active) |
| COc1ccc(-c2[nH]c(=S)n(C(CC3(C)NCC(=O)N3n3c(-c4ccccc4)cc(C)nc3=S)c3ccc(OC)cc3)c(=O)c2Br)cc1 (stereo not given) | 70.8% | 57.1% | 82.2% | 66.9% | 73.1% | 38.5% | 42.4% | 72% | 83.3% | 74.9% |
| O=C(NCCCNc1cc(-c2cn(-c3ccccc3)nc2-c2cccc(O)c2)ccn1)c1ccc(F)cc1 | 42% | 58.9% | 62.8% | 26.2% | 27.9% | 14.4% | 9.35% (active) | 16.1% | -49.4% (active) | -59.1% (active) |
| COc1ccc(/C=c2\nc3n(-c4ccccc4)c4nc5c6c(sc5c(=N)n4n-3c2=O)CCCC6)cc1 | 80.8% | 69.2% | 94.6% | 88.1% | 98.1% | 63.4% | 83.4% | 97.4% | 99.5% | 111% |
| O=C(c1ccccc1)c1c(/C=C/c2ccc(Cl)cc2)nc2ccccc2c1/C=C/c1cccs1 | 102% | 92.4% | 89.4% | 106% | 107% | 87.3% | 88.6% | 92.9% | 94.9% | 103% |
| COc1ccccc1N1C(=O)/C(=C/C2=Cc3ccccc3OC2)SC1=S | 97.6% | 103% | 92.6% | 91.7% | 102% | 97.7% | 90% | 95.7% | 101% | 109% |
| N=C1C(c2nc(-c3ccc(Br)cc3)cs2)=C(O)CN1Cc1cccnc1 | 81.9% | 98.8% | 50.2% | 43.6% | 66.7% | -47.3% (active) | 68.4% | 60.6% | 35.2% | 87.5% |
| N#Cc1nc(C#N)c(Sc2ccccc2)c(Sc2ccccc2)c1Sc1ccccc1 | -42.1% (active) | 3.05% (active) | 23.9% | -46% (active) | -44.7% (active) | -31.7% (active) | -67.2% (active) | 3.65% (active) | -55.9% (active) | -88.2% (active) |
| Cc1ccc(/C=C2\C(=O)N(C)c3ccc(S(=O)(=O)Nc4ccc(C(C)(C)C)cc4)cc32)s1 | 64.1% | 86% | 58.7% | 31.8% | 32.1% | 60% | 43.4% | 33.1% | 40.1% | 70.9% |
| C=CCn1c(C)nc2cc(Nc3nc(N4CCCC4)nc4ccccc34)ccc21 | 88.6% | 97.7% | 113% | 90.6% | 81.2% | 81.3% | 127% | 74.6% | 75.9% | 92.6% |
| Cc1cc(NCCCCNc2ccnc3cc(Cl)ccc23)nc(Nc2ccc(C(=O)N3CCCC3)cc2)n1 | 81.4% | 108% | 67.6% | 92.5% | 18.1% | 72.6% | 26.5% | 24% | 68.4% | -42.8% (active) |
| C[C@@]1(CCC#N)[C@H]2CC[C@@H]3[C@H]4[C@H](C(=O)/C=C/c5cccnc5)CC[C@]4(C#N)CC[C@@]3(C)[C@]2(C)CC[C@H]1C(=O)/C=C/c1cccnc1 | 62.8% | 65.5% | 97.7% | 73.2% | 75.2% | 80.7% | 37.9% | 71.9% | 77.9% | 71.7% |
| O=Cc1ccc(O)c2ncccc12 | 29.2% | 116% | 97.1% | 44.6% | 30.1% | 43.5% | 51.8% | 100% | 89.3% | 17.8% |
| Cc1cc(NCc2cc(Nc3ccnc4cc(Cl)ccc34)ccc2F)nc(N2CCOCC2)n1 | 43.8% | 61.2% | 71.3% | -9.53% (active) | 39.8% | 42.5% | 21.8% | 59.4% | 1.21% (active) | 35.5% |
| COC(=O)[C@]12CC[C@@H](C)[C@H](C)[C@@H]1C1=CC[C@@H]3[C@@]4(C)C(C=O)=C[C@@](C)(COC(C)=O)[C@@H]4C(=O)C[C@@]3(C)[C@]1(C)CC2 | 34.2% | 38.7% | 77.2% | 50.1% | 18.8% | 47.7% | 12.9% | 14.2% | 37.3% | -9.64% (active) |
| O=C(NC(Cc1nnc2n(Cc3ccccc3)c(=O)c3c4c(sc3n12)CCCC4)c1ccc(Cl)cc1)c1ccccc1 (stereo not given) | 82.2% | 97.6% | 108% | 77.2% | 101% | 76.8% | 75.8% | 98.9% | 38.3% | 106% |
| COc1cccc(-c2nc3sccn3c2-c2ccnc(NCCNS(=O)(=O)c3cccc(Cl)c3)c2)c1 | 53.5% | 40.7% | 80.8% | 70.9% | 45.4% | 37.2% | 56.7% | 45.4% | 63.6% | 34.8% |
